Here are results for one compound from PubChem BioAssay AID651832 (Vanderbilt Specialized Chemistry Center, 2012).

This assay in a line: off-target radioligand binding panel, profiling panel, selectivity assay for M5 PAM project, biochemical, Eurofins PanLabs, competition binding (AID 651832). The settings on record: at 10 µM, stronger effect = higher value.

The compound `O=C1C(=O)N(CCOc2ccccc2)c2ccc(OC(F)(F)F)cc21` showed an inhibition of radioligand binding, muscarinic M1 of 22%. The inhibition (in general, the relative decrease from the control value, in per cent) (measured here: adenosine A3 binding) came to 57%. Where the note is “measured here: adrenergic alpha1A binding”, the inhibition is 71%. Besides, the inhibition (measured here: adrenergic alpha1B binding) turned out to be 66%. Besides, the inhibition (measured here: cannabinoid CB1 binding) was 72%. The inhibition (measured here: dopamine D1 binding) turned out to be 73%. Moreover, under “measured here: dopamine D3 binding”, the inhibition is 59%. Under “measured here: glucocorticoid receptor binding”, the inhibition came out at 88%. Also, the inhibition (measured here: hERG binding) was determined as 21%. The inhibition (measured here: histamine H2 binding) was determined as 95%. Further, the inhibition (measured here: mu opioid binding) turned out to be 78%. Besides, the inhibition (measured here: muscarinic M2 binding) is -2%. For the same compound, the inhibition (measured here: norepinephrine transporter binding) amounted to 77%.
